Assay results as given in the supplement of paper PMC4709259.
Where a name gives a salt, the structure may show the parent alone. ± gives the standard deviation.

Legend:
Jurkat [1] = experiment: mean cell size (FSC-A) relative to DMSO control (fraction of control); higher = larger cells; details: 48 h
Outline: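 Jurkat cells seeded at 600 cells/µl were incubated 1 h, then exposed for 48h to the Enzo Screen-Well FDA Approved Drug Library v2.0 at 25µM in 0.9% (v/v) final DMSO. Drugs that cut counts below 20% of controls were diluted 10-fold and retested, down to 25nM. Cell count and mean cell size (forward scatter area) were read on an Accuri C6 flow cytometer, relative to solvent-only controls. Plates held 6-12 controls; values are means of 3 biological replicates.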

Jurkat [2] = experiment: cell count relative to DMSO control (fraction of control); higher = more cells (less growth inhibition); details: 48 h

Row | SMILES | mean cell size (Jurkat [1]) | cell count (Jurkat [2])
1 | N[C@@H](Cc1cc(I)c(Oc2ccc(O)c(I)c2)c(I)c1)C(=O)O [Liothyronine·Na] (concentration: 25 µM) | 0.966 ± 0.02 | 0.648 ± 0.15
2 | CO/N=C(\C(=O)N[C@@H]1C(=O)N2C(C(=O)OC(C)OC(C)=O)=C(COC(N)=O)CS[C@H]12)c1ccco1 (stereo partly drawn) [Cefuroxime Axetil] (concentration: 25 µM) | 0.99 ± 0.028 | 0.895 ± 0.057
3 | CC(CN(C)C)CN1c2ccccc2CCc2ccccc21 (stereo not drawn) [Trimipramine Maleate] (concentration: 25 µM) | 1.02 ± 0.022 | 0.834 ± 0.056
4 | O=C(C1CCCCC1)N1CC(=O)N2CCc3ccccc3C2C1 (stereo not drawn) [Praziquantel] (concentration: 25 µM) | 0.996 ± 0.028 | 0.781 ± 0.048
5 | O=C(O)c1cc(=O)c2c(OCC(O)COc3cccc4oc(C(=O)O)cc(=O)c34)cccc2o1 [Cromolyn·Na (Disodium Cromoglycate)] (concentration: 25 µM) | 0.9231 ± 0.0045 | 1.05 ± 0.096
6 | CC(C(=O)O)c1ccc(-c2ccccc2)c(F)c1 (stereo not drawn) [Flurbiprofen] (concentration: 25 µM) | 0.974 ± 0.032 | 0.881 ± 0.083
7 | O=C1[C@H](CC[C@H](O)c2ccc(F)cc2)[C@@H](c2ccc(O)cc2)N1c1ccc(F)cc1 [Ezetimibe] (concentration: 25 µM) | 1.03 ± 0.022 | 0.639 ± 0.061
8 | O=C(O[C@@H]1C[C@@H]2C[C@H]3C[C@H](C1)N2CC3=O)c1c[nH]c2ccccc12 [Dolasetron] (concentration: 25 µM) | 0.921 ± 0.029 | 0.29 ± 0.053
9 | CN(C)CCC=C1c2ccccc2C=Cc2ccccc21 [Cyclobenzaprine·HCl] (concentration: 25 µM) | 1 ± 0.041 | 0.631 ± 0.094
